esBAF inh – inhibitors of esBAF chromatin remodeling in mouse ES cells; Bmi1-luciferase knock-in reporter, 24 h; 100% = twice the neutral-well signal; reporter increase, % at 12.5 µM; hit rate 2% among 350,000; AID 602393; in the data active means activation above about 40%; inconclusive means no clear call, values can overlap the other calls;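 further: a rise in the Bmi1 reporter signal indicates esBAF inhibition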
LMP1 NFkB inh – reduces LMP1-driven NF-kappaB luciferase signal | hit rate 0.69% among 350,000 | AID 504558 | LMP1-induced NF-kappaB luciferase reporter cells, luminescence | inhibition, % at 12.5 µM; in the data active means inhibition above about 41%; inconclusive means no clear call, values can overlap the other calls
C2C12 statin – suppression of simvastatin myotoxicity. AID 602340. rescue of ATP level, % at 7.49 µM. C2C12 myotubes + simvastatin, ATP luminescence, 48 h; scaled: DMSO 0, geranylgeraniol control 100. hit rate 0.78% among 330,000;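 active means mean ATP rescue above about 67%, or every replicate alone reaching that limit, limit read from the data, passing the limit was not always enough; inconclusive means no clear call, values can overlap the other calls; inactive means mean under the limit and some replicate under it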;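 further: myotubes were challenged with 10 µM simvastatin during compound exposure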
Wnt bcat act – activates Wnt/beta-catenin signaling in a reporter cell assay. activator, plate reader. hit rate 1.2% among 300,000. activation, % at 9.35 µM. AID 743398; in the data active means activation above about 30%, passing the limit was not always enough; inconclusive means no clear call, values can overlap the other calls
MITF TRPM1 inh – inhibitors of MITF-driven TRPM1 promoter in melanoma cells. SK-MEL-5 TRPM1 promoter luciferase, 24 h. hit rate 0.83% among 330,000. AID 488899. inhibition, % at 12.5 µM;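 active means mean inhibition across replicates of 60% or more, whatever share of single replicates reaches that level; inconclusive means some that reach 60%, reason not given; inactive means mean inhibition across replicates below 60%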
MITF TRPM1 HTS – activators of MITF-driven TRPM1 promoter activity in SK-MEL-5 cells; SK-MEL-5 TRPM1-promoter luciferase, 24 h; % of positive control, neutral wells = 0; hit rate 0.75% among 300,000; activation, % at 12.5 µM;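 active means mean activation of at least 80% with every replicate also reaching 80%; inconclusive means mean reaches 80% but some replicate falls short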
Each line names hits and unclear results; the compound was inactive in the other large screens. Shown are actives, neighbours in structure and some others; about 4% of the full set was active somewhere.

CC1CCCCC1NC(=O)CC1Oc2ccccc2NC1=O (stereo unspecified)	none
O=C(C[C@@H]1C[C@H]2c3cc(NC(=O)CC4CC4)ccc3O[C@H]2[C@@H](CO)O1)NCc1cccnc1	none (no result: LMP1 NFkB inh, Wnt bcat act, MITF TRPM1 inh, MITF TRPM1 HTS)
CCCCNC(=S)NNC(=O)c1csc(CC)c1	none
C[C@@H]1CCCCO[C@@H](CN(C)C(=O)CCCN(C)C)[C@H](C)CN([C@@H](C)CO)C(=O)c2cc(NS(=O)(=O)c3ccccc3)ccc2O1	none (no result: LMP1 NFkB inh, C2C12 statin, Wnt bcat act, MITF TRPM1 inh, MITF TRPM1 HTS)
O=C(COc1ncnc2cc(Cl)ccc12)c1ccc2c(c1)OCCO2	esBAF inh 59.1, Wnt bcat act 55.0
Clc1ccc(-c2cc(CSc3cccc(Cl)c3)on2)cc1	none
C/C(=N\NC(=O)c1cccc2ccccc12)c1ccccn1	MITF TRPM1 inh 76
COc1ccc(O)c(C(=O)c2cc(C#N)c(=O)n(CC3CCCO3)c2)c1 (stereo unspecified)	none (no result: C2C12 statin)
O=[N+]([O-])/C=C/c1c(OCc2ccccc2)ccc2ccccc12	MITF TRPM1 inh 98 (no result: Wnt bcat act)
O=C(Nc1ccc2nc(C3CC3)n(Cc3ccc(F)cc3)c(=O)c2c1)c1ccco1	none (no result: Wnt bcat act, MITF TRPM1 HTS)
CCOC(=O)c1ccc(NC(=O)c2nn(C)cc2Br)cc1	esBAF inh 51.3, MITF TRPM1 HTS 83.4
CCOC(=O)/C(C#N)=C/c1cc(C)n(-c2ccc(C)cc2)c1C	MITF TRPM1 HTS 93 (no result: Wnt bcat act)
O=C(NCc1ccccn1)Nc1cccc(Cl)c1	Wnt bcat act 38, MITF TRPM1 HTS 136
O=C(OCC(=O)N1CCCCC1)c1c[nH]c2ccccc12	MITF TRPM1 HTS 94.0
NNc1nc(Nc2ccccc2)nc(Nc2ccccc2)n1	none
c1ccc2oc(-c3ccn[nH]3)cc2c1	Wnt bcat act 40 (no result: esBAF inh, C2C12 statin, MITF TRPM1 HTS)
O=C(Nc1ccccn1)C(=O)Nc1ccccn1	Wnt bcat act 39 (no result: esBAF inh, C2C12 statin)
Cc1cc(C)c(C(=O)c2ccc(C(=O)N(C(C)C)C(C)C)cc2)c(C)c1	none (no result: Wnt bcat act)
CC(/C=N/Nc1nc2ccccc2[nH]1)=C\c1ccccc1	Wnt bcat act 53 (no result: esBAF inh, C2C12 statin)
O=C1c2ccccc2NC(c2ccc(-c3ccc(F)cc3)o2)N1O (stereo unspecified)	esBAF inh 41, Wnt bcat act inconclusive
CN1CCN(C(=O)c2cc(COc3ccccc3)on2)[C@@H](c2ccccc2)C1	esBAF inh 64, Wnt bcat act 42, MITF TRPM1 HTS 91
O=S(=O)(c1ccc(Cl)s1)N1CCc2ccccc2C1	none (no result: Wnt bcat act)
Cc1noc(C)c1NC(=O)Nc1ccc2c(c1)CC(=O)N([C@H](C)CO)C[C@@H](C)[C@H](CN(C)Cc1ccc(C(=O)O)cc1)O2	none (no result: LMP1 NFkB inh, Wnt bcat act, MITF TRPM1 inh, MITF TRPM1 HTS)
O=C(CCNS(=O)(=O)c1ccc(Br)cc1)NCc1ccc2c(c1)OCO2	C2C12 statin 152 (no result: Wnt bcat act)
Cc1ccc(NC(=O)NC(=O)N(c2ccccc2)S(C)(=O)=O)cc1	esBAF inh 76 (no result: Wnt bcat act, MITF TRPM1 HTS)
CCOC(=O)[C@H]1[C@H]2COc3ccc(C)cc3[C@@H]2N2C(=O)c3ccc(F)cc3NC(=O)[C@@]12C	none
COc1ccc(S(=O)(=O)O/N=C2\CCCc3ccccc32)cc1	C2C12 statin 72
S=C(Nc1ccccn1)c1ccccn1	none (no result: MITF TRPM1 HTS)
O=C(CCCc1c[nH]c2ccccc12)N1CCCCCC1	esBAF inh 60.4
O=C(O)c1cc(/C=C/c2ccc(N3CCOCC3)cc2)nc2ccccc12	LMP1 NFkB inh 59.2 (no result: esBAF inh, C2C12 statin)
N#Cc1ccccc1OCC(=O)NC(=O)NCc1ccco1	MITF TRPM1 HTS 116.1 (no result: esBAF inh, C2C12 statin)
Cc1cc(C)c(C(=O)/C=C/c2cccc3ccccc23)c(=O)[nH]1	LMP1 NFkB inh 58, MITF TRPM1 inh 87 (no result: esBAF inh, C2C12 statin)
C[C@@H]1CN([C@@H](C)CO)C(=O)c2cc(NC(=O)Cc3ccccc3)ccc2O[C@H]1CN(C)CC1CCCCC1	none (no result: LMP1 NFkB inh, Wnt bcat act, MITF TRPM1 inh, MITF TRPM1 HTS)
CCOC(=O)C1CCN(C(=O)CNC(=O)OC(C)(C)C)CC1	LMP1 NFkB inh 43.2 (no result: MITF TRPM1 HTS)
COc1ccc(/C=C/C(=O)NC(=S)N2CCSCC2)cc1	none (no result: esBAF inh, C2C12 statin)
Cc1cc(NC(=O)c2cccc(Br)c2)n[nH]1	esBAF inh 47.3
CCn1c(SCc2nc3ccccc3s2)nnc1-c1cccs1	esBAF inh 50 (no result: Wnt bcat act)
C/C(N)=C(/C#N)C(=O)COC(=O)c1cc(C)n(-c2ccc(F)cc2)c1C	esBAF inh 67
O=C(O)c1cc(-c2cccnc2)nc2ccccc12	none
Cc1c(N=Cc2ccc(O)c(Br)c2)cccc1[N+](=O)[O-]	LMP1 NFkB inh 47.1 (no result: esBAF inh, C2C12 statin)
COC(=O)c1c(NC(=O)C(C)C)sc2c1C(C(=O)OC)CC2 (stereo unspecified)	none
COc1ccc(NC(=O)Nc2ccc3c(c2)C(=O)N([C@H](C)CO)C[C@H](C)[C@H](CN(C)Cc2ccc(-c4ccccc4)cc2)O3)cc1	none (no result: LMP1 NFkB inh, Wnt bcat act, MITF TRPM1 inh, MITF TRPM1 HTS)

Assay outcomes (PubChem BioAssay)
